TGFb SMAD3 inh: qHTS for Inhibitors of TGF-b | HepG2 CAGA-GFP TGF-b/SMAD3 reporter, GFP fluorescence, 18 h; TGF-beta stimulated, 500 pg/mL final | Potency, µM (top dose mostly 46.1 µM), inactives show at the highest dose activity, negative = inhibition, hits mostly inhibitors | 410,000 compounds, 1.2% hits; further: potency means the concentration at half of the fitted maximal effect; on the % scale 0 is the no-effect control and ±100 the full control effect; nearly all actives have a fitted effect of over 65% in size
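GFP signal (ex488/em500-530) from TGF-beta-stimulated HEPG2 CAGA-GFP cells, 500 pg/mL final, 18 h at 37 degrees C in DMEM plus 1% FBS, normalized to unstimulated and DMSO-stimulated controls.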
DT40 TDP1 no CPT: qHTS for Inhibitors of human tyrosyl-DNA phosphodiesterase 1 (TDP1): qHTS in cells in absence of CPT; DT40 Tdp1-/- hTDP1 cells, no CPT, ATP luminescence, 48 h; Potency, µM (doses to about 46.2 µM), for inactives: top-dose activity change, negative = growth inhibition, hits mostly inhibitors; 420,000 compounds, 15% hits; further: potency means the concentration at half of the fitted maximal effect; on the % scale 0 is the no-effect control and ±100 the full control effect; nearly all actives have a fitted effect of over 55% in size
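DT40 Tdp1-/-;hTDP1 cells, no CPT (DMSO vehicle only), 400 cells/well; compounds pin-transferred; ≥48 hr, 37 °C; CellTiter-Glo 30 min RT dark, luminescence read.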
S-ASM inh: Inhibitors of Secretory Acid Sphingomyelinase (S-ASM): qHTS; placental ASM, HMU-PC fluorogenic substrate, 60 min; Potency, µM (series often up to 57.5 µM), for the others: top-dose activity change, negative = inhibition, most hits filed as inhibitors; 340,000 compounds, 0.006% hits; AID 504937, 2011; further: potency means the concentration at half of the fitted maximal effect
Target sequence (P17405 47-631 limits assumed): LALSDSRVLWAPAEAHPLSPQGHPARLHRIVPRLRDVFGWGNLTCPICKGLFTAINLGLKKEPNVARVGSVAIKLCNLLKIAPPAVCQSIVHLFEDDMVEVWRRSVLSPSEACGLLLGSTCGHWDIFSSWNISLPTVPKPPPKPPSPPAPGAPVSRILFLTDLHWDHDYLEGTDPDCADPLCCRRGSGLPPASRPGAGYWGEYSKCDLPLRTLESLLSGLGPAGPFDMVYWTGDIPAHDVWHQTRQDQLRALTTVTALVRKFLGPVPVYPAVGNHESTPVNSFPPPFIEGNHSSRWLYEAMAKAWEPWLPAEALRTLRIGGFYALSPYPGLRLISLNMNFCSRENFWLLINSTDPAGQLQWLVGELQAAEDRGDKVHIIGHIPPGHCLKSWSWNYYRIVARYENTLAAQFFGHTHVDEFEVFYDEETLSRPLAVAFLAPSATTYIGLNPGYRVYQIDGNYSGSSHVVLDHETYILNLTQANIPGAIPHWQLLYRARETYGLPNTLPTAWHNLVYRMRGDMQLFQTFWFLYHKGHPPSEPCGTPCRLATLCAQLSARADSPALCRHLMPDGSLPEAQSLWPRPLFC
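Human placenta-derived ASM preincubated with compound 10 min at room temperature, then reacted with 9 uM (final) fluorogenic HMU-PC substrate for 60 min at 37 C. Stop solution raises pH to 10; fluorescence read at Ex 386/Em 447 nm.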
HepG2 viability: qHTS for Inhibitors of TGF-b: Cytotox Counterscreen. HepG2 CAGA-GFP viability, ATP luminescence, 18 h. Potency, µM (top dose mostly 46.1 µM), without a hit: at the highest dose activity change, negative = cytotoxicity, most hits filed as cytotoxic. 410,000 compounds, 0.76% hits; further: potency means the concentration at half of the fitted maximal effect
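CellTiter-Glo luminescence gave cytotoxicity after 18 hours at 37 degrees C. The cells were HepG2 CAGA-GFP in 1% FBS DMEM, stimulated with 500 pg/mL TGF-beta after compound addition. %Activity was normalised to no-cell wells (complete cell-killing) and DMSO (no toxicity), and curves were fitted and classified.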
IL-1B inflam inh: qHTS for Inhibitors of Inflammasome Signaling: IL-1-beta AlphaLISA Primary Screen. THP-1 LPS/ATP IL-1B secretion, AlphaLISA, 16 h; hits give low values. AID 743279, 2014. activity change, % at 57.5 µM. 360,000 compounds, 4.7% hits; in the data active means activity change below about -50%; inconclusive means mostly about -30% to -49%; further: on the % scale 0 is the no-effect control and ±100 the full control effect
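Secreted IL-1B measured by AlphaLISA bead assay after 16 h compound exposure of THP-1 cells; compounds (final up to 57.5 uM) added 1 h before LPS (250 ng/mL) and ATP (1.25 mM) stimulation; lower signal means less secretion.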
DT40 TDP1 CPT: qHTS for Inhibitors of human tyrosyl-DNA phosphodiesterase 1 (TDP1): qHTS in cells in presence of CPT; chicken DT40 Tdp1-/-;hTDP1 cells + 20 nM CPT, ATP luminescence, 48 h; Potency, µM (doses to about 46.2 µM), for the others: top-dose activity change, negative = growth inhibition, most hits filed as inhibitors; 420,000 compounds, 12% hits; AID 686979, 2013; further: potency means the concentration at half of the fitted maximal effect; on the % scale 0 is the no-effect control and ±100 the full control effect; nearly all actives have a fitted effect of over 55% in size
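Chicken DT40 Tdp1-/- cells stably complemented with human TDP1 were seeded at 400 cells/well in medium containing 20 nM camptothecin, exposed to pin-transferred compounds, and grown at 37 °C for at least 48 hr. Viability was read as ATP luminescence.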
* hit, by the source's call; i = inactive; ? = inconclusive; . = no result given. Only some compounds are listed: those with a hit (about 19% of all), similar ones and a draw of the others. Unless noted, the call rests on the fitted dose curve; in most records, active means well fitted curve in the direction sought with a large enough effect; inconclusive means small, poorly fitted or top-dose-only effect, or another doubt; inactive means no such curve, though single readings can be large; an effect the other way counts as inactive or inconclusive.

SMILES	TGFb SMAD3 inh	DT40 TDP1 no CPT	S-ASM inh	HepG2 viability	IL-1B inflam inh	DT40 TDP1 CPT
CCOC(=O)c1c(CN2CCCCC2)n(C)c2cc(Br)c(O)c(CN(C)C)c12	0%	?	1%	-16%	-10	18µM*
Nc1nc(-c2ccccc2)c(-c2ccc([N+](=O)[O-])cc2)s1	-15%	?	-12%	-16%	0	?
O=C(Nc1ccccc1N1CCOCC1)c1cccnc1	-9%	-2%	0%	-13%	9	-18%
O=C(CN1C(=O)NC2(CCCC2)C1=O)Nc1ccc(F)c(Cl)c1	0%	-11%	0%	9%	-5	16%
O=C(O)CC/C=C\C[C@@H]1CO[C@H](c2ccccc2Cl)O[C@@H]1c1ccccc1O	.	-3%	.	.	.	6%
FC(F)(F)c1ccc(CSc2ccccn2)cc1	-3%	-26%	0%	-21%	-61*	-3%
O=C(NCC(F)(F)F)c1ccc2sc([C@H]3C[C@H](O)[C@@H](CO)O3)nc2c1	4%	?	.	7%	18	?
CC(C)=CCC12Oc3cc(O)ccc3C1(O)Oc1cc3c(c(O)c1C2=O)C=CC(C)(C)O3 (stereo not drawn)	?	?	-16%	-96%	-1	26µM*
COc1ccc(N2CCN(S(=O)(=O)c3c(C)nc4scc(C)n4c3=O)CC2)cc1	-1%	?	-5%	-4%	35	-24%
CCOc1ccc(CNc2ccc(N3CCN(Cc4ccccc4)CC3)cc2)cc1	-15%	?	1%	-23%	-1	?
O=C(c1cc2nc(-c3ccco3)cc(C(F)(F)F)n2n1)N1CCN(c2ccccn2)CC1	-17%	13µM*	13%	-11%	-11	26µM*
CN(C)S(=O)(=O)N1CCC(Oc2ccc(C(=O)N3CCCCCCC3)cc2)CC1	-1%	16µM*	2%	-22%	0	16µM*
CCOc1ccc(-c2nnc(SCC(=O)Oc3ccccc3)o2)cc1	4%	-5%	.	4%	.	?
Cc1onc(-c2c(F)cccc2Cl)c1C(=O)OCC(=O)c1c[nH]c2ccccc12	?	18µM*	4%	-11%	-52*	?
COCCCNC(=O)c1sc2ncn(CC(=O)Nc3ccc(C)c(Cl)c3)c(=O)c2c1C	-20%	21µM*	-1%	-7%	17	?
COc1cc(C=O)ccc1OCCCOc1ccc([N+](=O)[O-])cc1	-24%	?	-1%	-16%	12	?
COc1cccc(C(=O)C2CCCN(CC3=Cc4cc(OC)ccc4OC3)C2)c1 (stereo not drawn)	-14%	-24%	-1%	-11%	-89*	?
O=C(OCC(=O)N1CCc2ccccc21)c1ccccc1[N+](=O)[O-]	2%	4%	0%	2%	22	-1%
COc1cccc(CN2CCc3nc(Nc4ccc5c(c4)OCCO5)ncc3C2)c1	-21%	?	.	-13%	.	?
CCN1C(c2ccccc2)=C(c2ccccc2)S/C1=C/C=C1\SC(=S)N(C)C1=O	-9%	10µM*	-3%	-16%	-21	10µM*
Cc1ccc(OCC(=O)OCc2cc(=O)n3nc(C4CCCCC4)sc3n2)cc1C	?	1%	.	-10%	.	-21%
COc1ccc(-c2cc3nc(C)cc(N4CCN(C(=O)c5ccco5)CC4)n3n2)cc1	-15%	12µM*	.	-24%	-29	21µM*
Cc1[nH]c2ccccc2c1/C=C/c1nc2ccccc2c(=O)n1CCO	-4%	4.6µM*	39%	-24%	-84*	6.5µM*
C=C1C(=O)O[C@H]2[C@H]1[C@@H](O)CC(=C)[C@@H]1CC(=O)[C@@H](C)[C@H]21	-4%	6.5µM*	8%	0%	-92*	5.2µM*
O=C(Nc1ccc(Nc2ccccc2)cc1)c1cccc(F)c1	0%	18µM*	-5%	-17%	-15	?
SMILES	TGFb SMAD3 inh	DT40 TDP1 no CPT	S-ASM inh	HepG2 viability	IL-1B inflam inh	DT40 TDP1 CPT
Cc1cccc(CSc2cn(CC(=O)N3CCCCC3)c3ccccc23)c1	-2%	21µM*	.	-7%	.	?
CCc1noc(C)c1C(=O)OCC(=O)Nc1ccc(F)cc1Cl	3%	?	4%	8%	-26	3%
CCc1ccc(CNC(=O)C2COc3ccc(OC)cc3C2)cc1 (stereo not drawn)	0%	-21%	.	0%	.	-19%
COc1cc(=O)[nH]c(SC(C)C(=O)Nc2cccc3ccccc23)n1 (stereo not drawn)	-17%	1%	6%	-10%	56	9%
CC(=O)c1ccc([N+](C)(C)C)cc1	3%	-2%	.	4%	.	17%
Cc1cc(NC(=O)COC(=O)c2oc3c(ccc4ccccc43)c2C)no1	-2%	16µM*	0%	2%	13	?
CC(C)(C)c1ccc(-c2nc(-c3ccncc3)no2)cc1	16µM*	16µM*	8%	10µM*	51	?
COc1ccccc1C#CC1=CC(=O)CC(C)(C)C1	-19%	9.2µM*	.	-30%	?	16µM*
Cc1ccc2c(C)c(C(=O)N3CCC(C(N)=O)(N4CCCCC4)CC3)oc2c1C	?	21µM*	.	-29%	-9	?
O=C(N/N=C/c1ccc(O)c(Br)c1)c1cc2c(ccc3ccccc32)o1	4%	-4%	124%	-1%	?	?
Cc1ccc(C(c2sc3nc(-c4ccco4)nn3c2O)N2CCOCC2)cc1 (stereo not drawn)	-15%	-2%	.	-8%	.	0%
COC(=O)c1ccc(N2CCN(c3ccccc3)CC2)c(NC(=O)C2CC2)c1	-28%	16µM*	-9%	-29%	44	21µM*

Bioassay records (PubChem BioAssay)
